# Compounds with a hit are over-represented: about 7.3% of the library has one in this group of screens.
# HCV inhibitor: HCV inhibition. actives 3.4% (n = 340,000). Potency, µM (titrated, usually from 41.8 µM), inactives show at the top dose activity change, negative = inhibition, actives largely listed as inhibitors. Huh7.5.1 HCVcc-Cre infection, luciferase reporter, 44 h; further: potency means the concentration at half of the fitted maximal effect
#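 Reporter virus HCVcc-Cre (~0.5 moi) infects cells exposed to compound; seeding density 1,000 cells/well with 4 h settling beforehand. Luminescence, 15 sec read, taken 44 h post-infection following a 15 min RT substrate incubation.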
# AmpC inh no detg: AmpC beta-lactamase inhibition without detergent. P00811. AmpC nitrocefin hydrolysis, absorbance 480 nm, 0.0001% Triton. Potency, µM (top dose mostly 57.1 µM), for the others: at the highest dose activity change, negative = inhibition, hits mostly inhibitors. actives 0.52% (n = 330,000);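 further: potency means the concentration at half of the fitted maximal effect; plate controls were no compound for no effect and no enzyme for full effect; nearly all actives have a fitted effect of over 20% in size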
# Target sequence (P00811 whole entry, looked up): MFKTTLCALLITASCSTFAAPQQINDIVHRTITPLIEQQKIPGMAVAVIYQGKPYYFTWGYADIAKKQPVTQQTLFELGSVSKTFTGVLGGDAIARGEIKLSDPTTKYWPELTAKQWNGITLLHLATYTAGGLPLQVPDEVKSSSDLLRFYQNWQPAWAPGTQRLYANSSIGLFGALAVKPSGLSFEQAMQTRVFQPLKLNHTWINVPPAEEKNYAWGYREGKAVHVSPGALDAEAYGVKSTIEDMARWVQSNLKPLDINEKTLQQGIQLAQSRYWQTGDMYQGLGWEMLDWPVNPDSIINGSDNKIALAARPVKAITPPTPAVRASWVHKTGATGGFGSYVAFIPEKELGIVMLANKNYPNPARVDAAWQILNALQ
#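 AmpC (5.3 nM in the dispensed reagent) in 20 mM phosphate pH 7.0 with 0.01% (detergent screen) or 0.0001% Triton X-100 was preincubated with compounds for 15 min at room temperature. Nitrocefin was then added from an 800 uM solution, and hydrolysis was followed at 480 nm.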
# FMDV antiviral: blocks foot and mouth disease virus | AID 1159524 | FMDV antiviral cell-based qHTS | actives 1.2% (n = 410,000) | Potency, µM (series often up to 57.9 µM), for inactives: top-dose activity change, negative = inhibition, actives largely listed as inhibitors; calls by dose curve; tested in HEK293T cells; further: read-out not given here; potency means the concentration at half of the fitted maximal effect; nearly all actives have a fitted effect of over 45% in size
# HCMV antiviral: blocks human cytomegalovirus replication | actives 4.5% (n = 410,000) | HFF cells, HCMV-luciferase reporter, 72 h; active compounds read low | activity change, negative = inhibition, % at 57.5 µM; in the data active means activity change below about -60%; inconclusive means no clear call, values can overlap the other calls; inactive means above about -39%
#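 Two compound doses tested in HFFs infected with HCMV-luciferase, MOI 1 PFU/cell, 72 h at 37C. Lysate luminescence read with OneGlo; data normalized against buffer-only and 10uM Salinomycin inhibitor controls.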
# AmpC detergent: blocks E. coli AmpC beta-lactamase in detergent assay; P00811; AmpC hydrolysis of nitrocefin, absorbance 480 nm, 0.01% Triton; Potency, µM (titrated, usually from 114 µM), without a hit: at the top dose activity change, negative = inhibition, usual class: inhibitors; actives 0.041% (n = 370,000);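 further: potency means the concentration at half of the fitted maximal effect; 0% = no-compound wells and -100% = no-enzyme wells; nearly all actives have a fitted effect of over 25% in size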
#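 AmpC (5.3 nM in the dispensed reagent) in 20 mM phosphate pH 7.0 with 0.01% (detergent screen) or 0.0001% Triton X-100 was preincubated with compounds for 15 min at room temperature. Nitrocefin was then added from an 800 uM solution, and hydrolysis was followed at 480 nm.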
# * = called active by the depositor; u = inconclusive; x = not tested or not shown; [ ] = remark or other dose. Unless noted, the call rests on the fitted dose curve; in most records, active means well fitted curve in the direction sought with a large enough effect; inconclusive means small, poorly fitted or top-dose-only effect, or another doubt; inactive means no such curve, though single readings can be large; an effect the other way counts as inactive or inconclusive. Unless noted, on the % scale 0 is the no-effect control and ±100 the full control effect.
SMILES,HCV inhibitor,AmpC inh no detg,FMDV antiviral,HCMV antiviral,AmpC detergent
CCOC(=O)C1CCN(C(=O)COc2ccc(N(C)S(=O)(=O)c3ccc(C)cc3)cc2)CC1,-10%,122%,-20%,-102*,7%
CCCN(CCC)c1cc(=O)nc2ccccn12,x,x,x,-4,x
Cc1ccc(S(=O)(=O)c2cc3c(=O)n4ccccc4nc3n(C3CCCCC3)c2=N)cc1,13µM*,0%,u,33,-2%
Cc1cnc(-n2ncc(C(=O)NCc3ccccn3)c2C2CC2)nc1-c1cccs1,x,x,-11%,x,x
O=C(Nc1nc2c(s1)CCCC2)c1ccc(S(=O)(=O)N2CCCc3ccccc32)cc1,u,-32%,u,-85*,-9%
CCc1cc2c(cc3c(=O)n(CC(=O)N4CCN(c5ccccn5)CC4)nc(CC)n32)s1,7.9µM*,-7%,x,-6,-9%
C=CCNc1ncnc2c1[nH]c1ccc(Cl)cc12,u,-33%,u,-97*,-3%
CCC(Cc1ccccc1)NS(=O)(=O)c1c(C)nc2scc(C)n2c1=O (stereo not drawn),13%,-18%,4%,-33,7%
CC(=O)Nc1ccc(NS(=O)(=O)c2c(C)nc3sccn3c2=O)cc1,x,x,-1%,17,4%
O=c1oc(-c2ccc(Cl)cc2[N+](=O)[O-])nc2ccccc12,x,x,28%,21,x
CC(C)CCOc1ccccc1Cn1c(=O)sc2ccccc21,x,x,-13%,7,13%
COc1ccc(N(CC(=O)N/N=C/c2cccc(OC)c2OC)S(=O)(=O)c2ccccc2)cc1,u,-5%,-25%,-34,-4%
COc1ccc(NC(=O)CN2C(=O)CCc3cc(S(=O)(=O)N4CCOCC4)ccc32)cc1Cl,x,x,-22%,38,10%
COc1cc2c(C(=O)N3CCOCC3)c(CSc3ccccc3)n(C)c2cc1Br,10µM*,127%,u,-9,5%
CCN(CC)CCSc1nnc2c3ccccc3n(Cc3ccccc3)c2n1,11µM*,111%,-30%,u,-14%
Cc1c(Cl)cccc1Nc1nn2c(=O)c3ccc(C(=O)N(C)Cc4ccccc4)cc3nc2s1,x,x,0%,1,8%
COc1cc(CNC(C)(C)CO)cc(Br)c1OCc1ccc(Cl)cc1Cl,10µM*,122%,u,-99*,-10%
O=C(CSCc1c(Cl)cccc1Cl)Nc1ccccc1-c1ccccc1,u,-23%,-19%,-66*,u
COc1ccc(NS(=O)(=O)c2ccc(C)c(NC(=O)NC3CCCCC3)c2)cc1,u,-44%,-19%,-33,1%
O=C(NCc1ccc(F)cc1)C(=O)NCC(c1cccs1)S(=O)(=O)c1cccs1 (stereo not drawn),x,x,u,-3,1%
O=C(CSc1ccc2c(c1)OCCO2)Nc1ccc(Cl)cn1,-22%,-30%,-3%,-86*,-13%
O=C1NC(Cc2ccc(O)cc2)c2nc3ccc(F)cc3c(=O)n2-c2cc3ccccc3cc21 (stereo not drawn),x,x,u,-101*,x
O=C(N/N=C/c1ccc([N+](=O)[O-])s1)c1cccc(Br)c1,u,-43%,u,-69*,-12%
CC1CC(C)C[N+](=C2C=C(N3CCCC3)CC(C)(C)C2)C1 (stereo not drawn),3.5µM*,-6%[11.4 µM],u,-102*,-10%
CC(=O)N1CCC2(CCCN(c3ccncc3)C2)CC1,x,x,-1%,x,x
SMILES,HCV inhibitor,AmpC inh no detg,FMDV antiviral,HCMV antiviral,AmpC detergent
CCCCCCCn1c(NC(=O)CC)nc2ccccc21,-35%,29%,-29%,-84*,-1%
COc1ccccc1Oc1nc2c(c(=O)n(C)c(=O)n2C)n1Cc1cccc(Br)c1,x,x,u,-16,-1%
CCOC(=O)c1c(C)[nH]c(C)c1C(=O)COC(=O)c1cccnc1SC,-4%,-5%,-20%,11,-17%
NS(=O)(=O)c1ccc(NC(=O)CN2C(=O)C3C4C=CC(C4)C3C2=O)cc1 (stereo not drawn),u,3%[2.29 µM],4%,18,-1%
Cc1cc(C(=O)NCC2CCC3(CCN(Cc4ccc5ccccc5c4)CC3)O2)n(C)n1 (stereo not drawn),x,x,-29%,x,x
CCn1c(NN=O)nc2ccccc21,6.3µM*,-12%,-12%,-103*,-4%
COc1ccc(-c2cn(-c3ccc(OC)cc3)c3[n+]2-c2ccccc2CC3)cc1,-26%,1%,16µM*,-97*,-1%
O=[N+]([O-])c1ccc2c(c1)CO[C@@]21O[C@H](CCO)C[C@H](O)[C@H]1O,x,x,0%,-23,x
NS(=O)(=O)c1ccc(NC(=O)CN2CCN(Cc3ccccc3)CC2)cc1,20%,-13%,-5%,34,u
COc1ccc2nc(C)cc(SCC(=O)N/N=C/c3ccc(O)cc3O)c2c1,13µM*,-25%,u,-21,1%
COCC(=O)Nc1cc(C(=O)N2CCCOc3c(cccc3OC)C2)c2c(c1)nc(C1CCC1)n2C,x,x,-3%,x,x
COc1ccc(C(=O)Nc2cccc3c2CCCC3)c(OC)c1,32µM*,x,30%,-32,x
Brc1ccccc1CN1CCC(N2CCCCC2)CC1,4µM*,-25%,-9%,-1,7%
CN(C(=O)COC(=O)CNC(=O)c1sc2ccccc2c1Cl)C1CCS(=O)(=O)C1 (stereo not drawn),16%,49%,19%,25,x
COc1ccc(/C=C2\COc3ccccc3C2=O)cc1OC,-27%,61%,-23%,u,-1%
O=C(Nc1ccc2nc3n(c(=O)c2c1)CCCCC3)c1cccc(C(F)(F)F)c1,x,x,u,-69*,-4%
CCCSc1nsc(NC(=O)CCC)n1,-6%,-16%,3%,-103*,-4%
COC(=O)c1ccc(NC(=O)c2ccc3nccnc3c2)cc1,u,-21%,-3%,9,6%
Cc1nc(C)c(-c2csc(Nc3ccc(S(N)(=O)=O)cc3)n2)s1,11µM*,-32%,-19%,-18,-2%
Cc1nn(Cc2ccccc2Cl)c(C)c1NC(=O)c1nc2ncccn2n1,16%,-6%,-14%,-63*,-4%
